We go through 58 compounds from PubChem BioAssay AID504692 (The Scripps Research Institute Molecular Screening Center, 2011).

Hit rate of the full screen: of about 340,000 compounds, about 2,000 (0.59%) were called active. Shown is part of a subset that was picked to be rich in actives. Values without a mark were called inactive. Rule as the data show it: active = activation mostly above about 9.5% (no sharp cut-off); inactive = mostly below about 7.6%.

For this assay, the target named is 5-hydroxytryptamine receptor 5A (Homo sapiens) (UniProt P47898). The assay is described as follows: HTR5A agonists in luminescence cell assay, primary screen, counter-screen for OPRM1-OPRD1 heterodimer agonist project, full-deck HTS (AID 504692).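 Also: 0% = cells with vehicle only and 100% = reference agonist.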 As to conditions: cell-based, at 9.3 µM, active compounds read high.
5-hydroxytryptamine receptor 5A (Homo sapiens), sequence (P47898 whole entry, looked up): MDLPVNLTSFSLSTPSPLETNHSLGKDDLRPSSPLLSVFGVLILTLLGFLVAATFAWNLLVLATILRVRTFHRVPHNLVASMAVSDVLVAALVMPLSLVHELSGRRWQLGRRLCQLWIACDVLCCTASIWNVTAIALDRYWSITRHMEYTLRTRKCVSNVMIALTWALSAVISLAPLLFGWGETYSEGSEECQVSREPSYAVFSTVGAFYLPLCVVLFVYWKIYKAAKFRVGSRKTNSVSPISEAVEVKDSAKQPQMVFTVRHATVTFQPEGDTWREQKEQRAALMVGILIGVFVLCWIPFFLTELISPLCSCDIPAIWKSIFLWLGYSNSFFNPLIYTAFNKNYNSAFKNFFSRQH
As to `O=C(COC(=O)CSc1nnc(-c2ccc(Cl)cc2)o1)Nc1cc(Cl)cc(Cl)c1`, the activation is 0.33%.
In the case of `CS(=O)(=O)c1ccc2c(c1)SC1=NC(=O)/C(=C/c3ccco3)C(=N)N12`, the activation is 3.34%.
In the case of `O=C(Nc1ccncc1)c1cc(-c2ccccn2)nc2ccc(Br)cc12`, the activation was -4.88%.
For `CN(Cc1ccccc1)C(=O)c1cccc(C(=O)N(C)Cc2ccccc2)c1`, the activation is -0.63%.
On to `Cc1cc(-c2ccc(C)c(S(=O)(=O)NC(C)Cc3ccco3)c2)on1` (stereo not drawn), for which the activation is 11.8% (active).
As to `CSc1ccc(S(=O)(=O)NCc2ccc(Cl)cc2)cc1`, the activation was 10.3% (active).
For the compound `Cc1c(C(=O)N2CCCc3ccccc32)oc2ccccc12`, the activation is 5.91%.
Consider `Cc1cc(C)c(C)c(S(=O)(=O)Nc2ccc(O)cc2)c1C`, for which the activation was 3.2%.
As to `CCOc1ccc(NC(=O)c2nc(SCC)ncc2Cl)cc1`, the activation is 11.8% (active).
With `C[C@@H](CN1CCC[C@H]1CN1C(N)=NC[C@@H]1Cc1ccccc1)N1C[C@@H](Cc2ccccc2)N(CCCC2CCCC2)C1=N`, the activation is -7.1%.
As to `CC(C)OC(=O)c1c(NC(=O)c2ccco2)sc2c1CCCC2`, the activation was 14.5% (active).
With `O=C(CN(c1ccccc1)S(=O)(=O)c1ccc(Cl)cc1)Nc1ccccc1C(=O)N1CCCC1`, the activation is -0.02%.
For the compound `CCCCCCCCn1c2c(c(=N)c3c1CCC3)CCCC2`, the activation was 12.5% (active).
As to `CCOc1ccc2[nH]c(=O)c(CN(CCCO)C(C)=O)cc2c1`, the activation was 4.2%.
For `CC(C)OC(=O)c1sc2nc3c(cc2c1N)C(=O)CCC3` the value was 5.9%; for `CNS(=O)(=O)c1cccc(C(=O)OCCCC(=O)c2ccccc2)c1`, 2.3%; for `COc1ccc(C(=O)NC(=S)Nc2ccc(Cl)cn2)cc1OC`, 0.47%.
Take `COc1ccc(/C=C2/CCCc3ccccc3C2=O)cc1`: the activation was -2.8%.
As to `O=C(NCCS(=O)(=O)c1ccc(Br)cc1)c1ccccc1Cl`, the activation was 0.17%.
On to `CCOC(=O)c1c(/N=C/c2cc(C)ccc2O)sc2c1CCC2`, for which the activation is 3.38%.
As to `CC(=O)N1CCN(S(=O)(=O)c2ccc(C)c([N+](=O)[O-])c2)C1C(C)C` (stereo not drawn), the activation was 0.82%.
The same measure for `Cc1ccc(Cc2cnc(N)s2)o1`: -3.06%; for `O=C(c1noc2c1CCCC2)N1CCc2ccccc2C1`: 5.42%.
`CCOC(=O)COn1c(=O)c(-c2ccc(OCC)cc2)[n+]([O-])c2ccccc21`: the activation is -0.87%.
In the case of `C=CCOC(=O)C1=C[C@@H](c2ccc3c(c2)OCO3)C[C@@H](OCCCCO)O1`, the activation is -2.46%.
The same measure for `CCOC(=O)c1c(C)[nH]c(C(=O)OCC(=O)N2CCCC2=O)c1C`: -3.02%; for `Cc1cccc(N2CCN(C(=O)CCS(=O)(=O)c3ccc4c(c3)NC(=O)C(C)S4)CC2)c1C` (stereo not drawn): 2.41%; for `CC(OC(=O)CCc1nc(=O)c2ccccc2n1C)C(=O)NCc1ccc2c(c1)OCO2` (stereo not drawn): -4.46%.
For `CC1Cc2ccccc2N1C(=O)CSc1nnc(-c2ccc(S(=O)(=O)N3CCCC3)cc2)n1C` (stereo not drawn) the value was 2.27%.
For `Cc1cccc2sc(N(CCCN(C)C)C(=O)CCS(=O)(=O)c3ccccc3)nc12` the value was 23.6% (active); for `O=C(Cn1nnc(-c2ccccc2)n1)N/N=C/c1ccc(-c2ccc(Cl)cc2)o1`, 1.41%; for `CCCNC(=S)NC1CC2CCCC(C1)N2CC(C)C` (stereo not drawn), 4.6%.
For `CCN1CCN(C(=O)/C=C\C(=O)O)CC1`, the activation is 2.72%.
Turning to `O=S(=O)(NCCCCCCNS(=O)(=O)c1c(F)cccc1F)c1ccc2c(c1)OCCO2`, the activation is 2.32%.
Consider `CCOC(=O)c1cnc2sccn2c1=O`, for which the activation was 21% (active).
For the compound `Cc1ccc2c(C)c(C(=O)N3CCC(N4CCC(C(=O)NC5CC5)CC4)CC3)oc2c1`, the activation was -4.49%.
Consider `Cc1ccc(C2=N/C(=C\c3ccc(OS(=O)(=O)c4ccc(C)cc4)cc3)C(=O)O2)cc1`, for which the activation is 0.86%.
`CN(C)/C=C/C(=O)c1cnc2sccn2c1=O`: the activation is 0.28%.
Regarding `COC(=O)CSc1nnc(-c2cccnc2)o1`, the activation was 0.3%.
For the compound `COC(=O)COc1ccc2c(c1C)O/C(=C\c1ccco1)C2=O`, the activation is -6.31%.
As for `COc1ccc2oc(=O)cc(-c3cc4ccccc4o3)c2c1`, the activation is 10.7% (active).
Take `Cc1oc2c(F)c(F)c(F)c(F)c2c1S(=O)(=O)Nc1cccc(C(F)(F)F)c1`: the activation was 16.5% (active).
With `CCN(CC(=O)Nc1ccc(S(=O)(=O)N2CCCC2)cc1)CC(=O)Nc1cccc(OC)c1`, the activation is -2.62%.
Take `CSc1nc2sc3c(c2c(=O)[nH]1)CCc1ccccc1-3`: the activation was 12.1% (active).
For `Cc1cc(C(=O)NNS(=O)(=O)c2ccccc2C(F)(F)F)nn1C(C)(C)C`, the activation was -2.85%.
In the case of `Cc1ccc(S(=O)(=O)NCCC(=O)NCc2ccc(Cl)cc2)cc1C`, the activation was -0.86%.
The same measure for `CCC(C)(C)NC(=O)CN(C(=O)CCC(=O)Nc1cc(C)ccn1)c1ccc2c(c1)OCCO2`: 2.5%; for `CCN(CC(=O)Nc1cccc(S(=O)(=O)N2CCCCC2)c1)Cc1ccccc1`: 15.5% (active); for `Nn1c(SCC(=O)Nc2nccs2)nnc1-c1ccco1`: 2.08%.
For `CCOC(=O)CNC(=O)CSc1nnc(-c2cccc(OC)c2)n1CC` the value was 1.82%; for `COc1ccc(C2C(C(C)=O)=C(O)C(=O)N2CCc2c[nH]c3ccccc23)cc1` (stereo not drawn), 1.98%; for `COc1ccc(C(=O)NCc2ccc(C)cc2)cc1S(=O)(=O)N1CCCC1`, 5.16%.
Turning to `CCc1ccc(CNC(=O)C2CCN(c3nnc(C)c4c(C)n(-c5ccc(C)cc5)nc34)CC2)cc1`, the activation was 11.9% (active).
On to `COc1ccc(S(=O)(=O)NCc2ccc(C(=O)N(C)Cc3ccco3)cc2)cc1`, for which the activation is 6.7%.
For `CCN(CC)CCNS(=O)(=O)c1ccc(/C=C/C(=O)O)cc1`, the activation was 6.16%.
On to `Cc1ccc(CN2CCN(Cc3cn(C)nc3-c3ccccc3)CC2CCO)o1` (stereo not drawn), for which the activation was -1.42%.
For the compound `COC(=O)c1c(-c2ccsc2)oc2ccc(-c3cc(OC)c(OC)c(OC)c3)cc12`, the activation is 6.62%.
Turning to `Cc1cc(C(=O)OC(C)C(=O)Nc2cccc(S(=O)(=O)N3CCOCC3)c2)c(C)o1` (stereo not drawn), the activation is 1.13%.
